The sample as a whole holds a higher share of hits than the screen did.
Dicer processing: human Dicer pre-microRNA cleavage inhibition. cat-ELCCA pre-miR-21 Dicer processing, chemiluminescence; stronger effect = higher value. z-score at 25 µM. AID 1347074. Q9UPY3. actives 6% (n = 47,000); in the data active means z-score above about 3, passing the limit was not always enough;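 further: plate controls were vehicle for no effect and no enzyme for full effect; higher signal means more uncleaved substrate so more Dicer inhibition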
Target sequence (Q9UPY3 whole entry, looked up): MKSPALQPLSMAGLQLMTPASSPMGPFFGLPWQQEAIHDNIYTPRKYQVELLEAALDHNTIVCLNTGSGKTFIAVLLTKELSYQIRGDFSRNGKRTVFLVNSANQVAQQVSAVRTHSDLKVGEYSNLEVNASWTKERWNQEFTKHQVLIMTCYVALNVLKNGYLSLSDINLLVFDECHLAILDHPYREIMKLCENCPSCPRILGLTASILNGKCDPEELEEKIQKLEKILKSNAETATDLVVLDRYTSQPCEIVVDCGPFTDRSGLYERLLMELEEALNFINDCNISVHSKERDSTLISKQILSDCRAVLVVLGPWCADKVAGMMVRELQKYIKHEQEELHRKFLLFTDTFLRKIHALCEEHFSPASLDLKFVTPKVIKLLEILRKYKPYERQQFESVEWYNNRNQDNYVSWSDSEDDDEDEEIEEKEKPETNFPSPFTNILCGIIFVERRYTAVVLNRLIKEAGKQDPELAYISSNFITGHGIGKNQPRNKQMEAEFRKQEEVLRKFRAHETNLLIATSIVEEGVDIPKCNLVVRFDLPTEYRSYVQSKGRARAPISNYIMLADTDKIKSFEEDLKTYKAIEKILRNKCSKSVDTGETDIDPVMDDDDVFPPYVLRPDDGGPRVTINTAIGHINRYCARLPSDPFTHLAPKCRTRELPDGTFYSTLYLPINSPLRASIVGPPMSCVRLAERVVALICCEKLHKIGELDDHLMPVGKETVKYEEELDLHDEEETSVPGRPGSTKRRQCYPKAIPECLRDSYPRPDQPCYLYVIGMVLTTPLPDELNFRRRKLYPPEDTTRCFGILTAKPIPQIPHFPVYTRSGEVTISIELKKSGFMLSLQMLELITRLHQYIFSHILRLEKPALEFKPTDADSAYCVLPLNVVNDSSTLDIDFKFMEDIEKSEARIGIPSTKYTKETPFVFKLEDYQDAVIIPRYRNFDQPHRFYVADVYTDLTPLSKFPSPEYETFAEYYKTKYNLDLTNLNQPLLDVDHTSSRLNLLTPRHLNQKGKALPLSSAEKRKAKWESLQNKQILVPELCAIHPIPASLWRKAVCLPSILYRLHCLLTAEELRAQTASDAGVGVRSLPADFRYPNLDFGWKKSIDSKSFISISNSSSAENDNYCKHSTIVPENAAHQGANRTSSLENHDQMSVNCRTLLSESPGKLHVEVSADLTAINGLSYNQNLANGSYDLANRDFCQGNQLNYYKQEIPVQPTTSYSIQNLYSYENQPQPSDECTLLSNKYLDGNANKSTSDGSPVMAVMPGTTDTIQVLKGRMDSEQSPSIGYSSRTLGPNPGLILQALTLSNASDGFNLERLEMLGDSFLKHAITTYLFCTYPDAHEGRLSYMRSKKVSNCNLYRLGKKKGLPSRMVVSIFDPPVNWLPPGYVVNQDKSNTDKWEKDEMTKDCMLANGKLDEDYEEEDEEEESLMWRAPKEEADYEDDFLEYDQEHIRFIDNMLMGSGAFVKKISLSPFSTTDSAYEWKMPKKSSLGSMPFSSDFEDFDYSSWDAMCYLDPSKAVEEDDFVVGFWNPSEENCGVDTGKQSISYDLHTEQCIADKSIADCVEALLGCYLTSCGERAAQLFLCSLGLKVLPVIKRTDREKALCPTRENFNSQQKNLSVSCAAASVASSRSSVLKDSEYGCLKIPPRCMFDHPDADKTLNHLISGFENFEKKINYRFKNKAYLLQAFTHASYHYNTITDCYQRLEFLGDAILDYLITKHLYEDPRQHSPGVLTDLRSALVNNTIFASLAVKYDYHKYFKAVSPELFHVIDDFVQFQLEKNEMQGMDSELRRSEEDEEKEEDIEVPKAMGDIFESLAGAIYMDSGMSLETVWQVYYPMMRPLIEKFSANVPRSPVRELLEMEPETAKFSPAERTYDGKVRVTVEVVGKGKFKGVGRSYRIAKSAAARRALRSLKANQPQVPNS
Starred values were filed as active, the others as inactive.

SMILES	Dicer processing
Cc1ccccc1-n1c(N)cc(=O)n(Cc2ccco2)c1=O	1.4
FC(F)(F)c1cc(Cl)c2nsnc2c1	4.5*
NC(=O)c1nn2c(c1Cl)NC(c1ccc(Cl)cc1)CC2C(F)(F)F (centres undefined)	3.5*
Cc1ccc(S(=O)(=O)Nc2ccc(Cl)c3cccnc23)cc1	3.2*
Cc1ccc(N2C(=O)c3ccccc3S2(=O)=O)cc1C	1.2
COC(=O)C1Cc2cc(OC)c(OC)cc2C(Cc2ccc(OC)c(OC)c2)=N1 (centres undefined)	-6.8
COc1ccccc1C1C(C(=O)OCC2CCCO2)=C(C)NC2=C1C(=O)CCC2 (centres undefined)	-0.11
CCOC(=O)c1c(O)c(O)c(C(=O)OCC)n1-c1ccc(OC)cc1	0.01
Cn1nc(-c2ccc(Br)s2)c(Br)c1C(F)(F)F	45*
COc1cccc(C2C3=C(NCCN=C3c3ccccc3)C(=O)N2c2ccccc2)c1 (centres undefined)	0.09
O=C(O)c1ccc(-c2ccccc2F)cc1	-0.92
CCOc1ccc(C2C(C(=O)OC(C)C)=C(C)NC3=C2C(=O)CC(c2ccccc2)C3)cc1OC (centres undefined)	1.5
COc1ccc2nc(NC(=O)Nc3ccc(Cl)cc3)sc2c1	2.7
OCc1nc(-c2ccc(C(F)(F)F)cc2)cs1	0.76
Cc1ccc(-c2nc(Nc3nc(C)cc(C)n3)n[nH]2)cc1	0.39
CC(=O)/C(=C\N(C)C)Sc1nnc(C(F)(F)F)n1C	-0.41
Cn1cnnc1SCC#CCO	-2.2
COc1ccc(O)c(C2=NN3C(C2)c2cccc(OC)c2OC3c2ccc(OC)c(O)c2)c1 (centres undefined)	0.58
COc1ccc(C(=O)N2CCSC2=S)cc1	0.68
CC1=C(C(=O)Nc2cccc(C)n2)C(c2ccsc2)C2=C(CC(C)(C)CC2=O)N1 (centres undefined)	0.2
O=C(Nc1ccc(N2CCOCC2)cc1)c1ccc(Oc2cc(Cl)cc(Cl)c2)o1	0.52
O=C(Nc1ccc(F)c(Cl)c1)Oc1ccccc1	0.75
Cn1nc(C(C)(C)C)cc1NC(=O)Nc1ccc(OCc2ccccc2)cc1	4.3*
O=C1c2cccc3cccc(c23)C(=O)N1c1ccc(Cl)cc1	6*
CC(C(=O)NNC(=O)C1CC1)n1nnc(-c2cc(C(F)(F)F)cc(C(F)(F)F)c2)n1 (centres undefined)	-5.9
SMILES	Dicer processing
Cc1ccc(C(=O)COC(=O)c2cc(Cl)ccc2O)cc1C	4*
N/C(=N\C(=S)Nc1ccc(Cl)c(Cl)c1)c1ccccc1	5.4*
CC1(C)CC(=O)C2=C(C1)NC1=C(C(=O)c3ccccc31)C2c1cccc(O)c1 (centres undefined)	2.5
Cc1ccccc1-n1cc(Br)c(=O)[nH]c1=O	0.05
CS(=O)(=O)n1nccc1-c1ccc(-c2ccc(F)cc2F)o1	-0.29
Clc1ccc(COC(Cn2ccnc2)c2ccc(Cl)cc2Cl)c(Cl)c1 (centres undefined)	-1.2
Cn1nc(NC(=O)C2CCC2C(=O)O)c2ccccc21 (centres undefined)	0.82
CCN(C(=S)Nc1ccc(C)cc1)c1ccccc1	1.6
Cc1cc(C)nc(NS(=O)(=O)c2ccc(NC(=O)CSc3nc4c(cc3C#N)CCC4)cc2)n1	0.49
Cc1ccc(C(=O)CCc2nc3ccccc3s2)cc1C	0.2
Cc1nn2c(nc1=O)NN=C(c1ccccc1)C2	-0.32
N=c1scc(-c2ccccc2)n1-c1cccc(Cl)c1Cl	-0.87
O=[N+]([O-])c1ccc(N2CCCCCCC2)cc1	1.5
COc1ccc(-c2c(N)n[nH]c2C)cc1OC	4.9*
CCOCC(=O)Nc1cc(C)on1	3.1*
COc1ccc(C2C(C(=O)c3ccco3)=C(O)C(=O)N2c2nnc(C)s2)cc1OC (centres undefined)	0.56
NC(=O)NC(=O)Cc1nc2ccccc2s1	0.14
O=C(NC1=NCCS1)c1cccs1	-1.1
CCOC(=O)C1=C(c2ccccc2)Nc2ncnn2C1c1ccc(F)cc1 (centres undefined)	-0.11
Cn1c(=O)c2c(ncn2Cc2cc(-c3ccccc3)no2)n(C)c1=O	-1.1
Cn1c(=O)c2c(nc(N3CCCCC3)n2Cc2ccccc2F)n(C)c1=O	1.7
O=C1NCCCC1C(=O)N1CCN(C(=O)c2ccco2)CC1 (centres undefined)	-1.3
COc1cccc2c(=O)c3ccccc3oc12	-0.98
CCCCn1c2ccccc2c2ccccc21	0.42
CCOc1cccc(C2Nc3c(C)cc(C)cc3-c3cc(C)nn32)c1O (centres undefined)	2.6
SMILES	Dicer processing
Cn1c2c(c(=O)n(C)c1=O)CN(CCCC(=O)O)CN2	-1.9
COc1ccc(C2=Nn3c(nc4sc(C)c(C)c4c3=O)SC2)cc1	-2
C#CCOC(=O)NC(=O)c1c(-c2c(Cl)cccc2Cl)noc1C	3.2*
CCc1ccc(C(=O)Nc2ncc(C)cc2Br)cc1	-2.7
CCCc1[nH]nc2c1C(c1ccccc1)C(C#N)=C(N)O2 (centres undefined)	-2.3
Cc1ccc(-c2csc(N)n2)cc1C	-2.5
Cc1ccnc(-n2c(=S)[nH]c3sc(C)c(C)c3c2=O)c1	0.49
CC(C)(O)CCSc1ccc([N+](=O)[O-])cn1	-0.55
COC(=O)c1cc(NC(=O)c2ccc([N+](=O)[O-])o2)cc(C(=O)OC)c1	1.5
CCOc1cc(-c2ccccc2)nc(SCc2ccc(Cl)cc2Cl)n1	-0.18
O=C(CSc1nc2ccccc2nc1N1CCCC1)NCC1CCCO1 (centres undefined)	1.6
O=C(CSc1nc2ccccc2nc1N1CCCCC1)N1CCN(c2ccccc2)CC1	4.9*
Cc1cc(C2(c3ccc(N)c(C)c3)CCCCC2)ccc1N	3.1*
O=C(O)C1C2C=CC(O2)C1C(=O)NCc1ccncc1 (centres undefined)	-0.98
COc1cccc(CN2CCN(Cc3cc(Br)ccc3O)CC2)c1OC	3.8*
C=CCN1C(=O)C2(/C(=C(/O)c3ccc(F)cc3)C(=O)C(=O)N2CCCOC)c2ccccc21 (centres undefined)	-0.04
CSc1nn(-c2ccccc2)cc1/C(N)=N/O	6*
Cc1cc(C)c2c3c(oc2n1)C(=O)N(c1ccccc1)CC(=O)N3	-2.2
CCCCN(C)CC(=O)c1c[nH]c2ccccc12	-0.05
Oc1ccccc1/C=N/c1nccs1	-0.85
O=C(NCc1ccco1)c1cc2n(n1)C(C(F)(F)F)CC(c1ccc(Cl)cc1)N2 (centres undefined)	2.9
CN(C)c1ccc(NC(=O)c2cccs2)cc1	3.2*
CCOC(=O)c1sc(N2C(=O)c3oc4ccc(C)cc4c(=O)c3C2c2ccc(O)cc2)nc1C (centres undefined)	0.43
CCOC(=O)c1cn[nH]c1C(F)(F)F	0.42
Cc1c(CN(C)C(=O)c2cnn3c(C(F)F)cc(-c4ccccc4)nc23)cnn1C	2.3
SMILES	Dicer processing
CCCN1C(=O)C2(/C(=C(/O)c3ccc(F)cc3)C(=O)C(=O)N2CCCOC)c2ccccc21 (centres undefined)	3.6*
CCCOc1cccc(-c2nnc(N)s2)c1	2.3
Cc1ccc(Cc2nc3ccccc3[nH]2)cc1	-0.64
CCOCCOC(=O)C1=C(C)NC2=C(C(=O)CC(c3ccc(Cl)cc3)C2)C1c1ccc(F)cc1 (centres undefined)	4.2*
Cc1ccc(C)c(S(=O)(=O)N(C(=O)c2ccncc2)c2ccc3oc(=O)sc3c2)c1	-1.7
CC1=CC(C)(C)N(C(=O)NC2CCCCC2)c2ccccc21	0.52
CCOc1cc(C2C(C(=O)OC)=C(C)NC3=C2C(=O)CC(C)(C)C3)cc(Br)c1O (centres undefined)	7.9

Source: PubChem
